{"source": "the supplement of paper PMC8728848", "binders": {"B1": {"name": "GS7807E-bfa-538-23-538 (Bacteroides fragilis) (protein)", "chain": "TDSFESFNTNEAGFDNDSKKQDFNYYGIPLGIIQQGIYFNYDWGSGKNWPFQTMQNLGADLFSGYVHDFNPFNEGKNNSTYYMMDGWNGSTWDNTYGYIMPEVQKSETINEKDNIGFFGITKILKVELMHRLSDLYGPIVYTQFGSKTGSTPDTQQEAYKAFFNDLDTGIAKIREYQKANPDIESFAKFDILMPQGKRTFSEWIRFANSLRLRLAVRIAMADSKLAVAEAQKALTDEEGLLEGNDEVVAVSTSSGYTNPFGEINKAWGEVFMNANMESLLVGYEDPRMEKYFDKATGSDATSLIDYKGTYKGIRQGTGFSHKNYNGHSKSTITQQTDAVLMTPAEVWFLRAEAALRGWSSESVKDCYEKGVKASFAQWGAAGAEAYLESDRKPSDYVDAFKAANNVKAVNTLTPKWDDAAGNEDKLGRIITQKWLAMFPEGGEAWAEQRRTGYPRLFPVLVNQSEGTVDTNLGPRRLNFFVGIKTTNPEQYTQLVNALGGIDNCGTRLWWDTGRNF"}}, "assay_in_all_cases": "glycan array binding signal (z-score within array); higher = stronger binding", "conditions_in_all_cases": "glycan notation: IUPAC condensed, linker removed", "key": {"Fuc(a1-2)Gal": {"molecular_target": "Fuc(a1-2)Gal", "how_it_was_run": "(§1)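 The Consortium for Functional Glycomics database supplied 3228 glycan arrays, of which those lacking an available protein sequence were dropped. The binding signal, a within-array Z-score, was averaged across arrays of the same protein sequence and across linkers. Negative scores can be read as non-binding.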"}, "[1]": {"molecular_target": "Fuc(a1-2)Gal(b1-3)GlcNAc(b1-2)Man(a1-3)[Fuc(a1-2)Gal(b1-3)GlcNAc(b1-2)Man(a1-6)]Man(b1-4)GlcNAc(b1-4)GlcNAc", "how_it_was_run": "as §1"}, "[2]": {"molecular_target": "Fuc(a1-2)Gal(b1-3)GlcNAc(b1-3)[Gal(b1-4)GlcNAc(b1-6)]Gal(b1-4)Glc", "how_it_was_run": "as §1"}, "[3]": {"molecular_target": "Fuc(a1-2)Gal(b1-3)[Fuc(a1-4)]GlcNAc(b1-3)[Gal(b1-4)GlcNAc(b1-6)]Gal(b1-4)Glc", "how_it_was_run": "as §1"}, "[4]": {"molecular_target": "Fuc(a1-2)Gal(b1-4)GlcNAc(b1-2)Man(a1-3)[Fuc(a1-2)Gal(b1-4)GlcNAc(b1-2)Man(a1-6)]Man(b1-4)GlcNAc(b1-4)[Fuc(a1-6)]GlcNAc", "how_it_was_run": "as §1"}, "[5]": {"molecular_target": "Fuc(a1-2)Gal(b1-4)GlcNAc(b1-2)[Fuc(a1-2)Gal(b1-4)GlcNAc(b1-4)]Man(a1-3)[Fuc(a1-2)Gal(b1-4)GlcNAc(b1-2)Man(a1-6)]Man(b1-4)GlcNAc(b1-4)GlcNAc", "how_it_was_run": "as §1"}, "[6]": {"molecular_target": "Fuc(a1-2)Gal(b1-4)[Fuc(a1-3)]GlcNAc(b1-2)[Fuc(a1-2)Gal(b1-4)[Fuc(a1-3)]GlcNAc(b1-4)]Man(a1-3)[Fuc(a1-2)Gal(b1-4)[Fuc(a1-3)]GlcNAc(b1-2)Man(a1-6)]Man(b1-4)GlcNAc(b1-4)GlcNAc", "how_it_was_run": "as §1"}, "Fuc(a1-2)Gal6S(b1-4)Glc": {"molecular_target": "Fuc(a1-2)Gal6S(b1-4)Glc", "how_it_was_run": "as §1"}, "[7]": {"molecular_target": "Fuc(a1-2)Gal6S(b1-4)Glc6S", "how_it_was_run": "as §1"}, "[8]": {"molecular_target": "Gal(a1-3)Gal(b1-3)[Fuc(a1-4)]GlcNAc(b1-2)Man(a1-3)[Gal(a1-3)Gal(b1-3)[Fuc(a1-4)]GlcNAc(b1-2)Man(a1-6)]Man(b1-4)GlcNAc(b1-4)GlcNAc", "how_it_was_run": "as §1"}, "[9]": {"molecular_target": "Gal(a1-3)Gal(b1-4)GlcNAc(b1-6)GalNAc", "how_it_was_run": "as §1"}, "Gal(a1-4)Gal(b1-4)GlcNAc": {"molecular_target": "Gal(a1-4)Gal(b1-4)GlcNAc", "how_it_was_run": "as §1"}, "Gal(a1-6)Glc": {"molecular_target": "Gal(a1-6)Glc", "how_it_was_run": "as §1"}, "[10]": {"molecular_target": "Gal(b1-3)GalNAc(b1-3)Gal(a1-4)Gal(b1-4)Glc", "how_it_was_run": "as §1"}, "[11]": {"molecular_target": "Gal(b1-3)GlcNAc(b1-3)Gal(b1-3)GlcNAc", "how_it_was_run": "as §1"}, "[12]": {"molecular_target": "Gal(b1-3)GlcNAc(b1-3)Gal(b1-4)[Fuc(a1-3)]GlcNAc", "how_it_was_run": "as §1"}, "[13]": {"molecular_target": "Gal(b1-3)GlcNAc(b1-3)Gal(b1-4)[Fuc(a1-3)]GlcNAc(b1-6)[Gal(b1-3)GlcNAc(b1-3)]Gal(b1-4)Glc", "how_it_was_run": "as §1"}, "Gal(b1-4)Gal": {"molecular_target": "Gal(b1-4)Gal", "how_it_was_run": "as §1"}, "[14]": {"molecular_target": "Gal(b1-4)GlcNAc(b1-2)[Gal(b1-4)GlcNAc(b1-4)]Man(a1-3)[Gal(b1-4)GlcNAc(b1-2)Man(a1-6)]Man(b1-4)GlcNAc(b1-4)GlcNAc", "how_it_was_run": "as §1"}, "[15]": {"molecular_target": "Gal(b1-4)GlcNAc(b1-3)Gal(b1-3)GlcNAc", "how_it_was_run": "as §1"}, "[16]": {"molecular_target": "Gal(b1-4)GlcNAc(b1-3)Gal(b1-4)GlcNAc(b1-3)Gal(b1-4)GlcNAc(b1-2)[Gal(b1-4)GlcNAc(b1-3)Gal(b1-4)GlcNAc(b1-3)Gal(b1-4)GlcNAc(b1-6)]Man(a1-6)[Gal(b1-4)GlcNAc(b1-3)Gal(b1-4)GlcNAc(b1-3)Gal(b1-4)GlcNAc(b1-2)Man(a1-3)]Man(b1-4)GlcNAc(b1-4)[Fuc(a1-6)]GlcNAc", "how_it_was_run": "as §1"}, "[17]": {"molecular_target": "Gal(b1-4)GlcNAc(b1-3)Gal(b1-4)GlcNAc(b1-3)Gal(b1-4)GlcNAc(b1-3)Gal(b1-4)GlcNAc(b1-3)Gal(b1-4)GlcNAc(b1-2)[Gal(b1-4)GlcNAc(b1-3)Gal(b1-4)GlcNAc(b1-3)Gal(b1-4)GlcNAc(b1-3)Gal(b1-4)GlcNAc(b1-3)Gal(b1-4)GlcNAc(b1-6)]Man(a1-6)[Gal(b1-4)GlcNAc(b1-3)Gal(b1-4)GlcNAc(b1-3)Gal(b1-4)GlcNAc(b1-3)Gal(b1-4)GlcNAc(b1-3)Gal(b1-4)GlcNAc(b1-2)Man(a1-3)]Man(b1-4)GlcNAc(b1-4)[Fuc(a1-6)]GlcNAc", "how_it_was_run": "as §1"}, "[18]": {"molecular_target": "Gal(b1-4)GlcNAc(b1-3)Gal(b1-4)GlcNAc(b1-6)[Gal(b1-3)]GalNAc", "how_it_was_run": "as §1"}, "[19]": {"molecular_target": "Gal(b1-4)GlcNAc(b1-3)Gal(b1-4)[Fuc(a1-3)]GlcNAc(b1-3)Gal(b1-4)[Fuc(a1-3)]GlcNAc", "how_it_was_run": "as §1"}, "[20]": {"molecular_target": "Gal3S(b1-4)[Fuc(a1-3)]GlcNAc6S", "how_it_was_run": "as §1"}, "Gal3S4S(b1-4)GlcNAc": {"molecular_target": "Gal3S4S(b1-4)GlcNAc", "how_it_was_run": "as §1"}, "Gal4S(b1-4)GlcNAc": {"molecular_target": "Gal4S(b1-4)GlcNAc", "how_it_was_run": "as §1"}, "[21]": {"molecular_target": "GalNAc(b1-3)Gal(a1-4)Gal(b1-4)GlcNAc", "how_it_was_run": "as §1"}, "[22]": {"molecular_target": "GalNAc3S(b1-4)[Fuc(a1-3)]GlcNAc", "how_it_was_run": "as §1"}, "GalNAc4S6S(b1-4)GlcNAc": {"molecular_target": "GalNAc4S6S(b1-4)GlcNAc", "how_it_was_run": "as §1"}}, "note": "Shown is part of a subset that was picked to be rich in the strongest signals."}
{"binder": "B1", "values": [{"measurement": "glycan array binding signal (z-score)", "setting": "Fuc(a1-2)Gal", "value": -0.69}, {"measurement": "glycan array binding signal (z-score)", "setting": "[1]", "value": 3.42}, {"measurement": "glycan array binding signal (z-score)", "setting": "[2]", "value": 1.03}, {"measurement": "glycan array binding signal (z-score)", "setting": "[3]", "value": -0.553}, {"measurement": "glycan array binding signal (z-score)", "setting": "[4]", "value": -0.382}, {"measurement": "glycan array binding signal (z-score)", "setting": "[5]", "value": 0.002}, {"measurement": "glycan array binding signal (z-score)", "setting": "[6]", "value": 0.988}, {"measurement": "glycan array binding signal (z-score)", "setting": "Fuc(a1-2)Gal6S(b1-4)Glc", "value": -0.644}, {"measurement": "glycan array binding signal (z-score)", "setting": "[7]", "value": -0.639}, {"measurement": "glycan array binding signal (z-score)", "setting": "[8]", "value": 10.5}, {"measurement": "glycan array binding signal (z-score)", "setting": "[9]", "value": 0.296}, {"measurement": "glycan array binding signal (z-score)", "setting": "Gal(a1-4)Gal(b1-4)GlcNAc", "value": 0.333}, {"measurement": "glycan array binding signal (z-score)", "setting": "Gal(a1-6)Glc", "value": -0.29}, {"measurement": "glycan array binding signal (z-score)", "setting": "[10]", "value": 0.143}, {"measurement": "glycan array binding signal (z-score)", "setting": "[11]", "value": 0.812}, {"measurement": "glycan array binding signal (z-score)", "setting": "[12]", "value": -0.465}, {"measurement": "glycan array binding signal (z-score)", "setting": "[13]", "value": -0.627}, {"measurement": "glycan array binding signal (z-score)", "setting": "Gal(b1-4)Gal", "value": -0.624}, {"measurement": "glycan array binding signal (z-score)", "setting": "[14]", "value": 3.32}, {"measurement": "glycan array binding signal (z-score)", "setting": "[15]", "value": -0.306}, {"measurement": "glycan array binding signal (z-score)", "setting": "[16]", "value": 4.56}, {"measurement": "glycan array binding signal (z-score)", "setting": "[17]", "value": 0.867}, {"measurement": "glycan array binding signal (z-score)", "setting": "[18]", "value": 4.07}, {"measurement": "glycan array binding signal (z-score)", "setting": "[19]", "value": 0.531}, {"measurement": "glycan array binding signal (z-score)", "setting": "[20]", "value": -0.155}, {"measurement": "glycan array binding signal (z-score)", "setting": "Gal3S4S(b1-4)GlcNAc", "value": -0.693}, {"measurement": "glycan array binding signal (z-score)", "setting": "Gal4S(b1-4)GlcNAc", "value": -0.708}, {"measurement": "glycan array binding signal (z-score)", "setting": "[21]", "value": -0.246}, {"measurement": "glycan array binding signal (z-score)", "setting": "[22]", "value": 3.75}, {"measurement": "glycan array binding signal (z-score)", "setting": "GalNAc4S6S(b1-4)GlcNAc", "value": -0.65}]}
